High-throughput results (PubChem)
VACV mCherry inh: qHTS for Stage-Specific Inhibitors of Vaccinia Orthopoxvirus: mCherry Reporter Primary qHTS; hit rate 0.63% among 310,000; Vaccinia virus mCherry reporter infection, fluorescence; Potency, µM (highest dose often 36.5 µM), for the others: at the top dose activity change, negative = inhibition, most hits filed as inhibitors; AID 720579, 2013; calls by dose curve; tested in A549 cells; further: potency means the concentration at half of the fitted maximal effect; nearly all actives have a fitted effect of over 35% in size
VACV Venus inh: qHTS for Stage-Specific Inhibitors of Vaccinia Orthopoxvirus: Venus Reporter Primary qHTS; Vaccinia virus Venus reporter expression, fluorescence; Potency, µM (titrated, usually from 36.5 µM), for inactives: top-dose activity change, negative = inhibition, actives largely listed as inhibitors; hit rate 0.46% among 330,000; AID 720580, 2013; calls by dose curve; tested in A549 cells; further: potency means the concentration at half of the fitted maximal effect; nearly all actives have a fitted effect of over 30% in size
HCMV inh: qHTS Assay for inhibitors of the human cytomegalovirus (HCMV) | HFF cells, HCMV-luciferase reporter, 72 h; hits give low values | activity change, negative = inhibition, % at 57.5 µM | hit rate 4.5% among 410,000; in the data active means activity change below about -60%; inconclusive means no clear call, values can overlap the other calls; inactive means above about -39%
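Screen run at 2 compound doses on HFFs infected with reporter HCMV, MOI 1 PFU/cell. Luciferase activity from cell lysates at 72 h post infection gave inhibition relative to buffer-only and Salinomycin wells.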
Lassa entry inh: qHTS for Inhibitors of binding or entry into cells for Lassa Virus | Potency, µM (highest dose often 37.9 µM), without a hit: at the top dose activity change, negative = inhibition, usual class: inhibitors | hit rate 1.2% among 300,000 | AID 540256, 2011 | Lassa virus pseudotype entry inhibition, cell reporter; calls by dose curve; tested in HEK293 cells; further: potency means the concentration at half of the fitted maximal effect; nearly all actives have a fitted effect of over 50% in size
Marburg entry inh: qHTS for inhibitors of binding or entry into cells for Marburg Virus. Marburg virus pseudotyped entry inhibition, cell reporter. hit rate 1.8% among 300,000. AID 540276, 2011. Potency, µM (doses to about 37.8 µM), without a hit: at the top dose activity change, negative = inhibition, usual class: inhibitors; calls by dose curve; tested in HEK293 cells; further: potency means the concentration at half of the fitted maximal effect
FMDV antiviral: High Throughput Screening for Foot and Mouth Disease Virus Antivirals. FMDV antiviral cell-based qHTS. Potency, µM (doses to about 57.9 µM), for the others: at the top dose activity change, negative = inhibition, most hits filed as inhibitors. hit rate 1.2% among 410,000. AID 1159524, 2015; calls by dose curve; tested in HEK293T cells; further: read-out not given here; potency means the concentration at half of the fitted maximal effect; nearly all actives have a fitted effect of over 45% in size
* marks the source's active call; other numbers are inactive results; i = inactive; ? = inconclusive; . = no result shown; [ ] = remark or other dose. Sampled rows, rich in hits. Any-hit rate of the full collection: about 6.5%. On the % scale 0 is the no-effect control and ±100 the full control effect.

SMILES	VACV mCherry inh	VACV Venus inh	HCMV inh	Lassa entry inh	Marburg entry inh	FMDV antiviral
Cc1ccc2nc(CS)[nH]c2c1	25%	7%	.	.	.	.
COc1ccccc1CNC(=O)CS(=O)(=O)Cc1nc(-c2ccccc2C)oc1C	-5%	0%	0	26%[46.1 µM]	2%[46.1 µM]	-9%
COc1ccc(/C=C/C(=O)c2ccc3ccccc3c2O)cc1CN1CCOCC1	-10%	0%	-21	19%	2%	?
O=C(Nc1ccc(Cc2ccncc2)cc1)c1ccc(S(=O)(=O)N2CCOCC2)cc1	?	?	-73*	?	?	18µM*
CC[C@H]1SC2=NC(C)=C(C(=O)OCCOC)[C@@H](c3ccc(C(=O)OC)cc3)N2C1=O	.	.	.	.	-19%	.
CCN1CCN(c2nc3c(S(=O)(=O)c4ccc(Br)cc4)nnn3c3ccsc23)CC1	?	?	13	15%[46.1 µM]	.	17%
O=C1NC(=S)NC(=O)C1=Cc1c(Cl)cccc1Cl	-4%	-8%	-61*	0%[46.1 µM]	11%[46.1 µM]	20µM*
O=C(Nc1ccccc1Cl)c1ccc([N+](=O)[O-])o1	?	?	-101*	?	13µM*	-11%
COc1ccc(COC(=O)NNC(=O)c2ccc(OC)cc2)cc1	-4%	-6%	16	1.3µM*	7%	14%
Cc1cc(C(F)F)n2nc(C(=O)Nc3ccc(F)c(Cl)c3)nc2n1	-10%	-7%	?	13%[46.1 µM]	?	-2%
Cc1cccc(C=NNc2cc(C)c3cccc(C)c3n2)n1	.	.	34	.	.	.
COc1ccc(Cc2c(-c3ccco3)nc3c(C)cc(Br)cn23)c(C)c1	i	-4%	-4	.	.	?
O=C(c1cccs1)N1C[C@H](O)[C@H](n2cc(C3CC3)nn2)C[C@@H]1c1ccccc1	.	.	.	8%[46.1 µM]	.	.
S=c1[nH]nc(-c2ccc(Cl)cc2)n1-c1ccc(Cl)cc1	-13%	-16%	7	27%	10%	-21%
COc1ccc(CNC(=O)c2cc3c(=O)n4cccc(C)c4nc3n(CC3CCCO3)c2=N)cc1 (stereo not given)	.	.	-13	.	.	-23%
C[C@@H](CN1CCC(Cc2ccccc2)CC1)[C@@H](O)c1ccc(O)cc1	-1%	-15%	80	?	?	-21%
CC(NC(=O)/C(C#N)=C/c1cn[nH]c1-c1ccccc1)c1ccccc1 (stereo not given)	-28%	-22%	-36	11µM*	?	-16%
Cc1ccc(NC(=O)c2ccc(Cl)c(N3C(=O)C=CC3=O)c2)cc1	.	?	-12	-9%	-1%	40µM*
COCCNC(=S)N/N=C/c1ccccc1C(=O)O	-20%	-13%	-5	10%	16%	9%
NC(=O)CC(NC(=O)Cc1cccc2ccccc12)c1ccc(NCCOc2ccccc2)c([N+](=O)[O-])c1 (stereo not given)	-28%	?	-68*	.	.	0%
CC(C)COC(=O)c1cccc2c1-c1ccccc1/C2=N\O	?	?	-31	?	?	-11%
Cc1ccc(NC(=O)CSc2nc3c(oc4ccccc43)c(=O)n2Cc2ccco2)cc1F	-9%	-11%	10	0%[46.1 µM]	-1%[46.1 µM]	2%
OCCN1CCN(CC(O)COC(c2ccc(F)cc2)c2ccc(F)cc2)CC1 (stereo not given)	i	-6%	-16	?	2µM*	-2%
Cc1cccc(Cn2cnc3ccccc32)c1	-8%	-6%	-15	0%	?	-8%
NC(CSC1(c2ccc(F)cc2)c2ccccc2-c2ccccc21)C(=O)O (stereo not given)	i	-13%	-68*	.	.	-20%
SMILES	VACV mCherry inh	VACV Venus inh	HCMV inh	Lassa entry inh	Marburg entry inh	FMDV antiviral
Cn1nc(C(F)(F)F)c2cc(NC(=O)OCc3ccc(C(C)(C)C)cc3)sc21	-9%	-10%	-7	?	?	22µM*
COc1ccc(CCn2c(=N)c(C(=O)NCc3ccco3)cc3c(=O)n4ccccc4nc32)cc1	?	?	?	-26%[14.3 µM]	21µM*	-2%
O=C(/C=C/c1ccncc1)c1ccc2c(c1)OCCO2	-8%	-22%	26	?	14µM*	28µM*
Nc1nc(CSc2nnnn2-c2ccccc2)nc(N2CCCc3ccccc32)n1	?	-28%	-18	?	?	28µM*
CCCCN=c1scc(-c2ccc3c(c2)NC(=O)CO3)n1N=C1CCCC1	.	.	-76*	?	?	25µM*
COc1cc(CN2CCOc3ccc(C(O)c4cccnc4)cc3C2)cc(OC)c1 (stereo not given)	-10%	5%	.	.	.	-11%
COc1cccc(C(=O)N/N=C/C(Br)=C/c2ccccc2)c1	?	?	?	-21%	?	6%
COc1ccc(-c2nnc(-c3ccc(C)cc3)o2)cc1	i	-14%	13	21%[46.1 µM]	?	-11%
CSc1cccc(NC(=S)N2CCCN(Cc3cccc(Cl)c3)C2)c1	-7%	-17%	5	?	4.5µM*	-4%
O=S(=O)(NCc1cccnc1)c1cccn1-c1ncc(C(F)(F)F)cc1Cl	-8%	-14%	-61*	-20%[46.1 µM]	?	-25%
CN(Cc1ccc(F)cc1)C(=O)C(Cc1ccccc1)NC(=O)c1ccccc1 (stereo not given)	5%	-4%	-17	-21%	?	-15%
C(=C\c1ccnc2ccccc12)/c1cccnc1	-4%	-25%	.	.	.	.
C/C(=N\NC(=O)c1c(C)nc2ccccn12)c1ccc(O)cc1O	?	?	-82*	-26%[46.1 µM]	-27%[46.1 µM]	3%
O=C(c1cccc(-c2ccco2)c1)N1CCCC(N2CCN(c3ccc(F)cc3)CC2)C1 (stereo not given)	-6%	-17%	.	?	-31%	35µM*
Cc1cccc(C)c1NC(=O)Cn1c(=O)n(Cc2ccc(C(=O)NCc3ccco3)cc2)c(=O)c2sccc21	-9%	8%	-66*	?	3%[46.1 µM]	-19%
COC(=O)c1c(NC(=O)Cc2ccccc2)sc2c1CCN(C(C)C)C2	?	-23%	-28	.	.	0%
N#Cc1cccc(-c2nc3cnc(N4CCOCC4)nc3n(C3CC3)c2=O)c1	.	.	.	.	.	0%
CCOc1cc(/C=N/NC(=O)Cn2nc([N+](=O)[O-])cc2C)cc(Br)c1OCc1ccccc1F	.	.	-96*	-12%	?	0%
COc1ccccc1NC(=S)N(Cc1ccco1)Cc1cc2cc(C)ccc2[nH]c1=O	?	?	-61*	-12%	4µM*	-3%
CC(=O)Nc1ccc(NC(=O)CN2C(=O)CC(c3ccco3)Sc3ccccc32)cc1 (stereo not given)	6%	7%	-105*	.	5%[46.1 µM]	-7%
COc1ccc(Nc2ncnc3scc(-c4ccc(F)cc4)c23)cc1	-14%	-1%	-35	-18%[46.1 µM]	.	?
O=[N+]([O-])c1ccc(N2CCOCC2)c2cccnc12	-14%	-28%	5	.	.	-15%
